Entries with a potency or affinity are not part of this list. The source made the active and inactive calls. The rule behind the calls is not given here.

Sequence of Metabotropic glutamate receptor 4 (Homo sapiens) (Q14833 whole entry, looked up): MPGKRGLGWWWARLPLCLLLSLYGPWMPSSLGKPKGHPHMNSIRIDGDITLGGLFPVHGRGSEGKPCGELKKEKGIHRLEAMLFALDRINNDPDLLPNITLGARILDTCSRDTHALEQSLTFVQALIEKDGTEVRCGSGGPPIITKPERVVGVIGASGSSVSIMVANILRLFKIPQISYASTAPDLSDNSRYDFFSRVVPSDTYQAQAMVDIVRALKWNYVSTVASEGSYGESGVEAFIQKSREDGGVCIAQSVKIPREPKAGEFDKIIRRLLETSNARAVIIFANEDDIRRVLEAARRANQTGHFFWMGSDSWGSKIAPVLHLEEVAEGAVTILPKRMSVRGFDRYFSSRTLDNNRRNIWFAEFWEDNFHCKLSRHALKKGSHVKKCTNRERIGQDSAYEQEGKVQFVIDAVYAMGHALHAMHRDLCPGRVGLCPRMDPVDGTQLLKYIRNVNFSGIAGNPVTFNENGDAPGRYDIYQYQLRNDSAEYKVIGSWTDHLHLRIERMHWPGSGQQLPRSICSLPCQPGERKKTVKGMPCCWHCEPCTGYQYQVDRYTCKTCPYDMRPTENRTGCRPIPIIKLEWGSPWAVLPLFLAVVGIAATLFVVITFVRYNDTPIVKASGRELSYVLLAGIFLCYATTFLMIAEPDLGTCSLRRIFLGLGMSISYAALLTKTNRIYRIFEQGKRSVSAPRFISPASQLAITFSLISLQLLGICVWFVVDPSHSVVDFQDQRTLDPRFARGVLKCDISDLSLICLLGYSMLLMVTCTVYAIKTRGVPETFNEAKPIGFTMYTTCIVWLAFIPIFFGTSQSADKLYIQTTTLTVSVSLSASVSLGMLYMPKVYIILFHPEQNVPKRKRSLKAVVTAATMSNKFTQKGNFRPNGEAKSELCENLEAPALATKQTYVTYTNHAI

This assay concerns the target Metabotropic glutamate receptor 4 (Homo sapiens) (UniProt Q14833). Kind of assay: PubChem AID 2807. As to conditions: CHO hmGluR4/Gqi5 calcium mobilization, PAM potentiation; series mostly up to 30 µM. A general note: A change in cytosolic calcium serves as a functional read-out for many receptors and channels.
With `Cn1cccc1C(=O)Nc1ccc(Cl)c(Cl)c1`, the outcome was inactive. With `O=C(Nc1ccc(Cl)c(Cl)c1)c1ccc(-c2ccccc2)o1`, the result was inactive.

Turning to `O=C(Nc1ccc(Cl)c(Cl)c1)c1cnccn1`, the outcome was inactive. For `O=C(Nc1ccc(Cl)c(Cl)c1)c1ccccc1`, the result was inactive.

`O=C(Nc1ccc(Cl)c(Cl)c1)c1cc2ccccc2o1`: the outcome was inactive. `O=C(Nc1ccc(Cl)c(Cl)c1)C1CCCCC1`: the result was inactive.

Values taken from PubChem BioAssay AID2807 (Vanderbilt High Throughput Screening Facility, 2010).
